In the library only some 2.4% were active in any assay of this set; here they are far more common.
D2 ag-1: activates the human D2 dopamine receptor | P14416 | HEK293 T-REx D2 cells, calcium flux agonist mode | activation, % at 2 µM | 340,000 tested, 0.53% active | AID 485358;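 active means activation over 3 SD above normal in the single-dose calcium agonist read, cut at about 30% in these data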; further: 0% is about no effect
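Calcium-flux readout, 1 cycle/sec over 180 s following compound pin transfer, in inducible HEK293 Trex D2 cells (force-coupled); dopamine controls included. Positive calcium responses during this window marked compounds as potential agonists.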
D2 PAM-1: positively modulates the human D2 dopamine receptor allosterically; P14416; HEK293 T-REx D2, calcium flux, EC20 dopamine potentiation; potentiation, % at 10 µM; 340,000 tested, 0.34% active; AID 485347;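 active means potentiation over 3 SD above the plate norm, cut at about 30% in these data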; further: 0% is about no effect
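Tetracycline-induced Hek293 Trex D2 cells, force-coupled to calcium, loaded with no-wash calcium dye. Compound added with 180 s kinetic read for agonism, then EC20 dopamine and a further 180 s read for potentiation.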
B2AR arrestin: agonists driving beta-arrestin recruitment to human beta2-adrenergic receptor; P07550; beta-arrestin recruitment to beta2AR, cell-based reporter; Potency, µM (highest dose often 46.1 µM), for the others: top-dose activation, actives largely listed as activators; 330,000 tested, 0.02% active; AID 492947; active means well fitted activation curve with a large enough effect; inconclusive means small, poorly fitted or top-dose-only effect;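 further: potency means the concentration at half of the fitted maximal effect; 0% = DMSO controls and full agonism = EC100 isoproterenol or metaproterenol; nearly all actives have a fitted effect of over 65% in size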
Target sequence (P07550 whole entry, looked up): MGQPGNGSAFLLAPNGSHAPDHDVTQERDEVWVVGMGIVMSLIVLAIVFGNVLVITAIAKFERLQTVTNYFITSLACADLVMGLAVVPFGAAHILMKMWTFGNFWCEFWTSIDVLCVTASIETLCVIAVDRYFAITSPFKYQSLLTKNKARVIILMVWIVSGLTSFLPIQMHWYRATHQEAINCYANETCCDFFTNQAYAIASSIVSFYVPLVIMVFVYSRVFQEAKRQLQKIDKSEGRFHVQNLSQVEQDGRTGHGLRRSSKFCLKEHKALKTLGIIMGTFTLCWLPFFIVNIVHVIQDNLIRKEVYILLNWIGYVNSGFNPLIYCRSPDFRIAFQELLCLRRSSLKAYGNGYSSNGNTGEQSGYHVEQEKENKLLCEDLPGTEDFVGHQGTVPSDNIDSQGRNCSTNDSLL
D2 PAM-2: human D2 receptor positive allosteric modulation | P14416 | DiscoveRx D2 beta-arrestin cells, luminescence, 90 min; 100% = 57 uM dopamine signal | potentiation, % (test concentration not listed) | 360,000 tested, 0.23% active | AID 624464; in the data active means potentiation above about 50%; inconclusive means mostly about 30% to 49%
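PathHunter D2 cells, attached overnight at 37 deg C, received compound in DMSO plus dopamine at EC20 (50 nM final) for 90 min at 37 deg C. Beta-arrestin recruitment was read as luminescence after 1 h with detection reagent at ambient temperature.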
D2 ag-2: agonists of human D2 dopamine receptor (beta-arrestin). P14416. 360,000 tested, 0.084% active. AID 624465. DiscoveRx PathHunter D2 beta-arrestin, luminescence, 90 min; 100% = 57 uM dopamine signal. activation, % (no concentration beside the values); in the data active means activation above about 40%; inconclusive means between about 15% and that limit
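Agonist mode: compounds alone added to overnight-plated D2 PathHunter cells for 90 min at 37 C, with 57 uM final dopamine (EC100) defining full response. Beta-arrestin recruitment detected by chemiluminescent reagent, read after 1 h at ambient temperature.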
D2 antag: antagonizes the human D2 dopamine receptor; P14416; HEK293 TREx D2 cells, calcium flux, dopamine EC80; inhibition, % at 10 µM; 340,000 tested, 2% active; AID 485344; in the data active means inhibition above about 30%; inactive means below that, where a call was filed; further: 0% is about no effect
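Compounds are added to dye-loaded, induced HEK293 T-REx cells coupled to calcium release via D2; after a 3 min kinetic read an EC80 dopamine stimulus is given and fluorescence is recorded for 3 more min.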
* = called active by the depositor; ? = inconclusive; . = no result shown.

SMILES | D2 ag-1 | D2 PAM-1 | B2AR arrestin | D2 PAM-2 | D2 ag-2 | D2 antag
CCOC(=O)C1CCN(Cc2cc(C(C)C)c(O)c(C(C)C)c2)CC1 | 22 | -21 | 0% | -18 | -13 | 45*
Cc1cccc(NC(=S)NC(NC(=O)c2ccco2)C(Cl)(Cl)Cl)c1 (stereo not drawn) | 1 | -24 | 0% | -29 | 0 | 30*
O=C(CCNS(=O)(=O)c1ccc2c(c1)CCN2C(=O)C1CC1)N1CCN(c2ccccc2F)CC1 | . | 11 | . | . | . | .
O=C(CCN1C(=O)c2ccccc2S1(=O)=O)N1CCN(c2ccc(F)cc2)CC1 | 0 | -9 | 0% | -3 | -6 | 33*
CC(=O)N1CCN(C(=O)c2ccc(Cl)c(S(=O)(=O)N3CCCCCC3)c2)CC1 | 1 | 7 | -2% | -6 | 1 | 32*
Cc1cc(NC(=O)c2cc(-c3cccs3)nc3ccccc23)no1 | 0 | 0 | 0% | -2 | 7 | 37*
O=c1cc(N2CCCCC2)c(-c2ccccc2)nn1Cc1c(Cl)cccc1Cl | 0 | 16 | 0% | -10 | -4 | 32*
CCCNC(=O)CS(=O)(=O)Cc1nc(-c2ccccc2C)oc1C | 0 | 6 | 0% | -3 | -3 | 40*
COc1cc(C(C)=O)ccc1OCC(O)CN1CCN(c2ccccn2)CC1 (stereo not drawn) | 78* | -18 | -1% | 23 | 60* | 93*
CCOC(=O)N1CCC(NC(=O)C2CCN(S(=O)(=O)c3cccc4cccnc34)CC2)CC1 | -1 | -13 | 0% | -5 | -1 | 51*
CCOC(=O)Cn1cnc2c(nnn2-c2ccc(F)cc2)c1=O | 0 | 7 | 0% | -1 | -4 | 32*
C=CCn1c(Cc2ccc(OC)cc2)nnc1SCC(=O)c1cccc([N+](=O)[O-])c1 | . | . | 0% | 16 | 4 | .
Cc1ccc(N2C(=O)CSC2c2c(F)cccc2Cl)cc1 (stereo not drawn) | -1 | 0 | 0% | -12 | -4 | 16
CCOC(=O)c1ccc(N2CCOCC2)c(NC(=O)COCC(=O)O)c1 | -1 | 1 | 0% | -2 | -8 | -6
CC(C)COP(=O)(OCC(C)C)C(O)c1ccccc1F (stereo not drawn) | 0 | -4 | 0% | -2 | -1 | 52*
COc1cccc(CC(=O)Nc2ccc(-c3nc4ccccc4s3)cc2Cl)c1 | 0 | 2 | . | . | . | .
Cc1ccc(C)c(N2CCN(CCCNC(=O)CCC(=O)N3CCOc4ccc(Cl)cc43)CC2)c1 | 4 | -23 | 0% | . | . | 56*
Cc1c(C(C)NC(=O)c2ccc3nc(Cc4ccccc4F)oc3c2)cnn1C (stereo not drawn) | -2 | 5 | 0% | -7 | 0 | 13
N/C(=N\OC(=O)c1ccc(Cl)cc1)c1ccc(Cl)cc1 | 0 | 0 | -1% | 86* | ? | -19
COc1ccccc1-c1nn(-c2ccccc2)cc1C(=O)NCC(c1ccco1)N1CCCC1 (stereo not drawn) | 0 | -27 | 0% | -4 | -3 | 40*
O=C(COC(=O)/C=C/c1ccccc1)NCc1ccc(Cl)cc1 | -1 | -4 | 0% | -14 | -1 | -2
C[C@H](CO)N1C[C@H](C)[C@@H](CN(C)C(=O)NC2CCCCC2)Oc2ccc(NC(=O)C3CCCCC3)cc2C1=O | . | . | 0% | -1 | -2 | .
O=C(NC1CCCCC1)c1cccc2c1C(=O)c1ccc(N3CCCC3)cc1S2(=O)=O | . | . | -2% | -8 | -2 | .
COc1ccc(CCCC(=O)N/N=C\c2cccs2)cc1 | -1 | . | 0% | -11 | -1 | 2
CC(=O)NCC1CCCN(c2nc3nonc3nc2N(C)Cc2ccccc2)C1 (stereo not drawn) | . | . | 0% | -7 | 2 | .
SMILES | D2 ag-1 | D2 PAM-1 | B2AR arrestin | D2 PAM-2 | D2 ag-2 | D2 antag
C/C(=N\NC(=O)c1ccc(OC2CCCC2)cc1)c1ccc(O)cc1 | 1 | 12 | -1% | -10 | 5 | -6
COc1ccc(C2CC(C(F)(F)F)n3nc(C(=O)N(C)Cc4cn(C)nc4C)c(Cl)c3N2)cc1 (stereo not drawn) | -1 | 34* | 0% | -10 | 0 | -1
CCCCC(=O)Nc1ccc(C(=O)Nc2ccc(S(=O)(=O)Nc3ccc(C)cc3)cc2)cc1 | 1 | 1 | -1% | -10 | 3 | 16
CCc1ccc2c(c1)NC(=O)C2(C)Cc1cccc(F)c1 (stereo not drawn) | . | . | . | -7 | 4 | .
Cc1cccc(C(=O)O/N=C(/c2ccccc2)c2ccncc2)c1 | -2 | 12 | 0% | 63* | ? | 0
O=C(COc1ccc(S(=O)(=O)NC2CCCCC2)cc1)NCC1CCCO1 (stereo not drawn) | 0 | 1 | 0% | -7 | -1 | -4
COc1ccc(-c2nn(-c3ccccc3)cc2CNCCN2CCOC2=O)c(F)c1 | -2 | -6 | 0% | -15 | 3 | 9
Cc1cc(NC(=O)CCC(=O)N(c2ccc(C)c(F)c2)C(C(=O)NC2CCCC2)c2ccco2)no1 (stereo not drawn) | . | -1 | 0% | -4 | 1 | .
O=C(CCS(=O)(=O)c1cccc2nsnc12)N1CCN(Cc2ccc3c(c2)OCO3)CC1 | 36* | -4 | -1% | -7 | -1 | 1
CCC(C)c1ccc(NC(=S)NC2CCN(Cc3ccccc3)CC2)cc1 (stereo not drawn) | . | -23 | -1% | -35 | -3 | .
CN1CCN(c2ccccc2NC(=O)COc2ccc(Cl)cc2)CC1 | 0 | -6 | -1% | -31 | -1 | 30*
COc1ccc(Cl)c2c1[nH]c1nc(SCc3cccnc3)nnc12 | 2 | -7 | 0% | -6 | -5 | 17
c1coc(CNc2nc(-c3ccncc3)cs2)c1 | . | 32* | 0% | 13 | 2 | .
CCNC(=S)N/N=C/c1ccc(F)cc1 | 0 | 4 | 0% | . | . | 4
CC(=O)c1ccc2c(c1)C1C=CCC1C(c1ccncc1)N2 (stereo not drawn) | 7 | 2 | 0% | 86* | 6 | 7
COc1ccccc1C1C(C(N)=O)=C(C)Nc2ncnn21 (stereo not drawn) | 0 | -14 | 0% | -5 | -2 | -6
Nc1cc(SCc2ccc([N+](=O)[O-])cc2)ncn1 | . | . | . | -5 | -1 | .
CN(C)c1ccc(N=Cc2nc(-c3ccccc3)oc2O)cc1 | . | . | -1% | 16 | -1 | .
O=C(c1cccs1)N(Cc1ccco1)Cc1cc2ccccc2[nH]c1=O | 1 | -22 | 0% | -4 | -2 | 60*
O=C1CCCc2ccccc2N1 | 1 | 46* | 0% | 1 | 8 | -6
CC1(C)Cc2cccc(OCC(=O)Nc3ccccc3F)c2O1 | 0 | -16 | 0% | -2 | 1 | 1
Cc1nc(NCc2ccco2)[nH]c(=O)c1CCC(C)C | 3 | . | 0% | 11 | 12 | 30*
CN1CCN(CCOc2cccc(Cl)c2)CC1 | 0 | -9 | 0% | -34 | 0 | 15

Screening results as filed in PubChem BioAssay.
